Measurements published in the supplement of paper PMC3334620.
In all, about 33,000 sequences were measured (“E-score (-0.5 to 0.5)”: median about -0.01, highest 2% from about 0.26 on). For the sample, the highest values were picked, then their nearest neighbours and some sequences at random.

target: Ste12 (UniProt P13574); assay: PBM E-score (8-mer binding enrichment) (E-score (-0.5 to 0.5)); higher = stronger / more preferred TF binding; conditions: protein concentration: 200 nM; construct: GST-DNA-binding domain
UniProt P13574, sequence (P13574 whole entry, the tested form may be a part): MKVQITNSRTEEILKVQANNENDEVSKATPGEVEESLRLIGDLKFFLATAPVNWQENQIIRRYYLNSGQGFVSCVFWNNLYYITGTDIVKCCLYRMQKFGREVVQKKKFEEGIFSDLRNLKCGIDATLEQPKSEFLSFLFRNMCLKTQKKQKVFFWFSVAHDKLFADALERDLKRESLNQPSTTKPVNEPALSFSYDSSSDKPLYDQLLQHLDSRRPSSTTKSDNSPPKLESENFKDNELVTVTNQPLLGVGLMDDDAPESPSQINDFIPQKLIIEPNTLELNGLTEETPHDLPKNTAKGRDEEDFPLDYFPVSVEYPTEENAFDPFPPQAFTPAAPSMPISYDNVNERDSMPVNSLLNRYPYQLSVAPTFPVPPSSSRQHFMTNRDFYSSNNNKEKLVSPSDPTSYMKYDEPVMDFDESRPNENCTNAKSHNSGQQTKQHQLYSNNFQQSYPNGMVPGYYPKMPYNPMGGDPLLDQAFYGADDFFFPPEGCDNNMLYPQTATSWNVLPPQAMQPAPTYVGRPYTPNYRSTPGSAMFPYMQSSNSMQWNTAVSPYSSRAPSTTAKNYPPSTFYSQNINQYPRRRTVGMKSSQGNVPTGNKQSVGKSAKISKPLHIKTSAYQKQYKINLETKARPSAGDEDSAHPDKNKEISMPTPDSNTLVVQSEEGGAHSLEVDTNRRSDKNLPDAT
Procedure, shortened: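 PURExpress in vitro transcription/translation supplied GST-tagged yeast transcription factors, either full-length or DNA-binding domain. Applied at about 100-200 nM to universal all-10-mer Agilent arrays double-stranded by primer extension, the bound protein was detected with fluorescent anti-GST. E-scores, modified Wilcoxon-Mann-Whitney statistics, were given by the Universal PBM Analysis Suite to ungapped eight-base words pooled with their reverse complements after masliner normalisation.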

Sequence | PBM E-score
ATGCTTAG | -0.205
GGGACACA | 0.17
CAAACATC | 0.192
GCGTTTGA | 0.0907
ATTATCCA | 0.0202
ACTCTCCG | -0.0208
AATATTAT | 0.24
CGCCCACA | 0.197
CGTTTTAG | 0.215
CAAGTCTG | -0.0972
AGTTATAA | 0.133
ACGTTCTC | 0.0364
CATACCAA | -0.0054
AAACGTGG | 0.0452
GAGATCTC | -0.14
CGATAGTC | -0.186
AGCCATGC | -0.0768
CATAGCGG | -0.207
AACCAATA | 0.195
ATATAAAC | 0.161
GCCGCGGC | 0.29
TATTTTCA | 0.201
CGTATACA | 0.306
ATTCGTAA | 0.166
TACAACTA | 0.268

Sequence | PBM E-score
AGTAACAA | 0.0502
ACAAAGAT | 0.0339
CCATGAAG | -0.0229
ACAAATCA | 0.0844
GGTTTCGA | 0.193
AAAGCGGC | 0.054
CGCTAGTC | -0.27
ATAGTCTC | 0.132
CACTGAAA | 0.322
AATAGTTG | 0.255
ATCTGAAC | -0.0162
CACCTAAA | 0.0511
GTAACAAA | 0.312
GACAAACA | 0.0473
ATCGAAAA | 0.125
CCAGCTCA | -0.194
ATTAATTG | 0.237
AGCTGAAG | -0.127
ATTATCCC | 0.0652
ACCAACAA | 0.269
AATAAACA | 0.284
TTCAAAAA | 0.298
ATGGAAAT | 0.0797
AACTATTC | 0.264
ATGGATTC | 0.186

Sequence | PBM E-score
AAGTAAAG | -0.0589
GAGTTTCA | 0.407
CTCACCAC | -0.168
AATCTCAT | 0.165
ATGTCTCA | 0.289
AGAACAAG | 0.0467
GGCAATAC | 0.0406
AAAAAATC | 0.363
TCATGAGA | 0.0861
GAAACCGC | 0.351
GAAATATA | 0.284
AAAACGGA | 0.273
CTGGGGGC | -0.233
GCTGAAGC | -0.0602
AAAAATTG | 0.263
AAGTAAAT | 0.261
TGTGTGAA | 0.284
ATATTCAT | 0.227
CGCCATAA | -0.108
AATCGCCG | -0.0024
AATAGTCA | -0.0559
CAGGCGGG | 0.0689
ATGAAACC | 0.457
ATCCCCTC | 0.303
AATGTAAA | 0.269

Sequence | PBM E-score
CACCATAG | -0.041
TCTCAAAA | 0.275
CCGTTTGA | 0.056
AGCAAACC | 0.194
CACGTTTA | -0.00355
AAACACGC | 0.288
CTGTAAAA | 0.219
AACAAAAC | 0.236
CCCCCTCC | -0.121
CTAGTACA | 0.0611
ACACTTCC | -0.0741
GCGACCTA | -0.062
AACTGGTA | -0.00841
AAGCAGAA | 0.109
AGGGAGGA | -0.192
GGAAAATA | 0.255
AGATGAAA | 0.39
TCGTTTAA | 0.155
ATGAGAGC | -0.126
ATACATAC | 0.134
TAAACGTA | -0.115
GAAACAGC | 0.232
ACGATGAC | -0.173
CCCCGCCG | 0.242
CACCTAAC | 0.0515

Sequence | PBM E-score
GGAATGAA | 0.281
TGAGGTAA | 0.128
ACCGTTTC | 0.3
ACGCGCGC | 0.122
AAGTTACG | 0.0247
AACAATTG | -0.0846
AGAAAAGC | 0.127
GCGCTTCC | -0.0472
GTTTACGA | 0.0472
AAAATTAG | 0.31
ATTAAAAA | 0.295
GTATATAC | -0.207
TTGATAAA | 0.277
CAAAAAAA | 0.352
TAACATAA | 0.275
CACGAAAG | 0.095
AAGGTGAG | 0.00195
CTGATACC | 0.0308
GCGTCTCA | 0.166
AGCGCTAC | -0.0647
GTTACAAC | 0.289
CACTGTTA | -0.0596
TAATATAA | 0.287
TTGTAAAA | 0.315
TAATTAAA | 0.173

Sequence | PBM E-score
CCGGAACC | 0.0511
TCTTTCAA | 0.0772
AAGAGATA | -0.0137
CATTTAAC | 0.212
AGCTGATG | 0.129
GCCCCGCC | 0.33
AATATCAG | 0.0475
GAAACATC | 0.355
AAGTTGCA | -0.0946
AAGAAAAT | 0.254
AACATAAA | 0.249
ATTGAAAT | 0.233
AATGCGGT | -0.0129
GTTCAAAA | 0.107
AACGATCT | 0.153
AAACTGAA | 0.268
TCATTTCA | 0.242
AGTTCGAC | -0.147
ACCGTTTA | 0.059
ATATCAAG | 0.139
CTAAAAAG | 0.218
TCGTCTCA | 0.134
GCCACGAC | 0.0374
GGAGGGCA | 0.0377
GGCCCCAC | -0.181

Sequence | PBM E-score
AGAAACAA | 0.26
GAACATAA | 0.148
CCGGTTTA | -0.00824
TTAAACAA | 0.123
ATGGTAGC | -0.0629
ACGTGAAT | 0.0319
GAAATTGA | 0.12
CGTTTGAG | 0.111
CTAACCAA | 0.186
GCTTATTA | 0.0471
GGAATCCC | 0.0198
GAGCTCCC | -0.0992
CTATGAAA | 0.211
AGCCTTAT | 0.0824
AACAACTA | -0.00598
CAAAATTA | 0.247
AAATATTA | 0.352
CGTGTGAA | 0.14
AGAAAAGA | 0.297
ACCAGTAC | -0.11
AGGTTTTG | 0.0633
CACTTCGC | 0.0953
ATAAAAAT | 0.241
GCTGCGCA | -0.229
CGAAAAAC | 0.0959

Sequence | PBM E-score
GATTTATA | 0.182
GAAACCCA | 0.246
CTGACTAA | -0.00263
TTCATAAA | 0.324
TCTGAAGA | -0.149
ACCTTAGT | -0.137
TTAAAAAA | 0.294
TCTTGAAA | 0.308
ATCAAACC | 0.217
ATATGCTC | 0.0529
CATGGATC | -0.0524
AATACAAT | 0.0948
CCACTGGC | -0.0254
CTCGCACA | 0.127
CCCTTGCG | -0.0882
AAGCGAGA | 0.108
TATTCAGA | 0.029
AACTACTT | -0.00699
ATTTTATA | 0.199
CAAAAGAC | 0.0341
AAGTAACT | 0.0625
ATGCCTCG | 0.00724
CTCTAGAG | -0.162
AACAAGTT | 0.154
AATATAAG | 0.198

Sequence | PBM E-score
CATTAGTA | 0.071
CACAAAGC | 0.0779
CGCGGGAA | 0.161
GCGCCCCA | 0.056
GACTCACA | -0.201
ACTCTGAT | 0.146
CATTTATA | 0.189
CAAGTCGC | -0.3
AAAAATTT | 0.138
GTTCCGAA | 0.137
ATAACCAA | 0.294
GGTTTTAA | 0.298
ATACACAC | -0.0713
AAATTCTA | 0.0535
CTTGAAAG | -0.0999
CACTTTAA | 0.159
TACTTCCA | 0.0198
ACTACCTA | -0.242
GGGGTGAA | 0.0185
AATACAAA | 0.265
ATAAAAGG | 0.0863
GCCCGCCC | 0.257
AACAACCG | 0.0778
CACTATGC | -0.0894
CAATATAG | 0.117

Sequence | PBM E-score
CACTATGG | -0.0915
CACACCCG | 0.0642
ATCTGAAA | 0.364
GAATATAA | 0.161
AGACCACG | -0.255
AATGGGCT | -0.092
ATAAAAGC | -0.00425
AGACATAA | 0.101
ATTCAAAC | 0.279
TGTTTGAA | 0.378
TCTTAAAA | 0.156
AACACGAC | -0.104
AGATCCCG | 0.0252
AATATCAA | 0.283
AACCATCT | 0.0768
CGTATAAA | 0.263
GGGCCCCA | -0.146
GGCCCGCC | 0.0329
ATCCCTTG | -0.0717
AACAATTA | 0.297
AAGCCGGC | 0.0834
CCTGGCTA | -0.217
CCATCAAC | -0.144
GGGAAAAA | 0.272
ATATTTAC | 0.219

Sequence | PBM E-score
CTATTTTA | 0.232
AGCCTGTC | -0.181
CGTGTGAC | -0.0425
ACGTTTTA | 0.295
TATGGGAA | 0.0435
ATTTCAAC | 0.161
CTGTTGGA | 0.0959
ACAGCCGT | -0.0628
CAAACACG | 0.17
CTTATTAC | 0.0999
CGCTGAAA | 0.251
GAACCCAA | -0.0682
CTCAACGC | -0.0089
GAAATAAC | 0.121
CCGAATTC | -0.00494
CCCCTACC | 0.0111
ATTTGAAA | 0.366
GACAGCCC | -0.085
CTCACAGA | 0.00059
CCCTGAAA | 0.181
AAGTCGGC | -0.16
ACCCGTCC | -0.0354
ATCCTCAA | 0.00575
GTAGAAAC | 0.0517
AGATGGCT | -0.0505

Sequence | PBM E-score
CAGCTCAC | -0.301
AGTGTTTA | 0.174
CACCTATC | 0.0217
CCTCCCCG | 0.283
GTTTCGAA | 0.325
CTTTAATA | 0.209
GCCCACCC | 0.344
ACAGAATG | 0.0528
TGGAAAAA | 0.302
ATCGAGTA | -0.0649
ATGTTCAC | 0.0173
GTGTGAGA | 0.0959
AAATTGTT | 0.186
ATTAATTC | 0.308
TAAGGCAA | 0.0326
CCAAGAAA | 0.0914
GGATACTA | 0.0524
CATGATCA | 0.0535
CACAGGTA | 0.0125
AATTAGTA | 0.263
GTGTACAC | -0.224
ATGTTTCA | 0.493
ATAAAAGA | 0.0538
ATGCTCCA | 0.0506
CTCGCGAC | 0.0527

Sequence | PBM E-score
CATATATA | 0.283
AATACAAC | 0.157
CTCCAGAA | -0.152
CGGTGGAC | -0.157
CGTTTCTC | 0.0338
ACAAACAG | 0.125
GTCCACCA | -0.342
GATGAATC | 0.0548
TCACGGAA | 0.135
AGCGACAC | 0.0304
GATCGATA | 0.0823
TAAATATA | 0.321
ATTTCATA | 0.124
CTTGACCC | -0.129
ACCATCGC | 0.0245
GCTTACTA | 0.00559
CATCAAAA | 0.221
ACATCTTC | 0.261
CGAGCCGA | -0.0584
AACTCAGC | 0.109
GCCTCCCC | 0.305
ATATATAC | 0.271
CTGACCGC | 0.123
TGCGTCAA | 0.0654
ACAATTTA | 0.163

Sequence | PBM E-score
ACTAAAAT | 0.27
ACTGACAA | 0.0676
CGCTGAGC | -0.154
CAAAATAG | -0.0251
CCCGTCAC | 0.0322
CTGTTTCC | 0.0865
TCATGAAA | 0.27
AACGTCAG | -0.155
GGCCCGAC | 0.15
GTTCGCTA | -0.0318
AACCTTAT | 0.138
TAGGCCTA | -0.15
GTTTGAAA | 0.409
ACAGGTCT | -0.267
CAAACGCG | 0.292
CCAAACAA | 0.125
AATGAAGA | 0.304
GGATTGCA | 0.117
CCATCCCC | 0.0914
